Test results reported in PubChem BioAssay AID1159580 (chemical genetic matrix, 2015).
“And” between values parts separate entries of the source, which are not always exact repeats. Equal values may be shown once. Hit rate of the full screen: of about 5,500 compounds, about 2,000 (36%) were called active. Roughly 18% stayed inconclusive and do not appear here. No stated cut-off is given here; in the data, active means normalized growth mostly below about 0.91 (no sharp cut-off); inconclusive means no clear call, values can overlap the other calls; inactive means mostly above about 0.92. The list shows a part of the results.

Test: chemical genetic growth profiling, strain panel (AID 1159580);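 further: tested at 20 µM; growth read once vehicle control cultures reached saturation at 30 °C; 1 = growth at the plate median or of vehicle wells; lower values mean less growth of the strain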
Details: S. cerevisiae deletion strains, growth OD

Measured: normalized growth

CC(=O)OCC1=C(C(=O)O)N2C(=O)[C@@H](NC(=O)CSc3ccncc3)[C@H]2SC1
inactive: locus YAL013W, strain DEP1, active compounds read low 0.988 | locus YAL021C, strain ccr4, active compounds read low 1.02 | locus YAL026C, strain drs2, active compounds read low 1.02 | locus YAL030W, strain snc1, active compounds read low 1 | locus YBL061C, strain skt5, active compounds read low 1.04 | locus YBR009C, strain hhf1, active compounds read low 1.01 | locus YBR021W, strain FUR4, active compounds read low 1.02 | locus YBR023C, strain chs3, active compounds read low 1.04 | locus YBR171W, strain sec66, active compounds read low 1.02 | locus YBR229C, strain ROT2, active compounds read low 0.95 | locus YBR231C, strain swc5, active compounds read low 1.04 | locus YBR279W, strain paf1, active compounds read low 1.03 | locus YCL011C, strain gbp2, active compounds read low 1.01 | locus YCL016C, strain dcc1, active compounds read low 1.02 | locus YCL029C, strain bik1, active compounds read low 1 | locus YCL061C, strain MRC1, active compounds read low 1.01 | locus YCL069W, strain vba3, active compounds read low 1.02 | locus YCR088W, strain abp1, active compounds read low 1.02 | locus YDL005C, strain med2, active compounds read low 1.02 | locus YDL035C, strain GPR1, active compounds read low 0.959 | locus YDL040C, strain nat1, active compounds read low 1.02 | locus YDL074C, strain BRE1, active compounds read low 1 | locus YDL101C, strain DUN1, active compounds read low 0.988 | locus YDL185W, strain tfp1, active compounds read low 0.966 | locus YDL192W, strain arf1, active compounds read low 0.984 | locus YDR001C, strain nth1, active compounds read low 1.02 | locus YDR069C, strain doa4, active compounds read low 1.04 | locus YDR101C, strain arx1, active compounds read low 0.976 | locus YDR137W, strain rgp1, active compounds read low 1 | locus YDR159W, strain sac3, active compounds read low 1.03 | locus YDR162C, strain NBP2, active compounds read low 0.946 | locus YDR195W, strain ref2 1.03 | locus YDR297W, strain sur2, active compounds read low 1.02 | locus YDR318W, strain mcm21, active compounds read low 0.99 | locus YDR334W, strain swr1, active compounds read low 1.01 | locus YDR335W, strain msn5, active compounds read low 1.03 | locus YDR388W, active compounds read low 0.988 | locus YDR392W, strain spt3, active compounds read low 0.957 | locus YDR502C, strain sam2, active compounds read low 0.998 | locus YEL003W, strain gim4, active compounds read low 1.03 | locus YEL037C, strain rad23, active compounds read low 1 | locus YEL061C, strain CIN8 (second series), active compounds read low 1.05 | locus YEL061C, strain CIN8, active compounds read low 0.99 | locus YER015W, strain faa2, active compounds read low 1.01 | locus YER016W, strain bim1, active compounds read low 1.03 | locus YER110C, active compounds read low 0.991 | locus YER111C, strain swi4, active compounds read low 0.997 | locus YER155C, strain BEM2 (second series), active compounds read low 0.992 | locus YER155C, strain BEM2, active compounds read low 0.994 | locus YER167W, strain BCK2, active compounds read low 0.995 | locus YFR010W, strain ubp6, active compounds read low 1.02 | locus YGL078C, strain dbp3, active compounds read low 0.995 | locus YGL086W, strain mad1, active compounds read low 0.981 | locus YGL167C, strain pmr1, active compounds read low 1.03 | locus YGL173C, strain kem1, active compounds read low 1.03 | locus YGL227W, strain vid30, active compounds read low 1.01 | locus YGL240W, strain doc1, active compounds read low 1.03 | locus YGL248W, strain PDE1, active compounds read low 1.01 | locus YGL253W, strain hxk2, active compounds read low 1.02 | locus YGR078C, strain PAC10, active compounds read low 0.989 | locus YGR135W, strain pre9, active compounds read low 1.04 | locus YGR252W, strain gcn5, active compounds read low 1.02 | locus YHR013C, strain ard1, active compounds read low 1.03 | locus YHR027C, strain rpn1, active compounds read low 1.02 | locus YHR030C, strain SLT2, active compounds read low 0.983 and 0.995 | locus YHR079C, strain IRE1 (second series), active compounds read low 0.997 | locus YHR079C, strain IRE1, active compounds read low 1.01 | locus YHR094C, strain hxt1, active compounds read low 0.991 | locus YHR129C, strain ARP1, active compounds read low 0.984 | locus YHR142W, strain chs7, active compounds read low 1.03 | locus YHR200W, strain rpn10, active compounds read low 0.984 | locus YIL066C, strain RNR3, active compounds read low 0.969 | locus YIL073C, strain SPO22, active compounds read low 1.03 | locus YIL125W, strain kgd1, active compounds read low 0.984 | locus YIR030C, strain dcg1, active compounds read low 0.993 | locus YJL092W, strain hpr5, active compounds read low 1.02 | locus YJL095W, strain BCK1 (second series), active compounds read low 1.02 | locus YJL095W, strain BCK1, active compounds read low 1.05 and 0.991 | locus YJL115W, strain asf1, active compounds read low 1.03 | locus YJL129C, strain trk1, active compounds read low 1.01 | locus YJL134W, strain LCB3, active compounds read low 0.991 | locus YJL154C, strain vps35, active compounds read low 1.02 | locus YJL164C, strain tpk1, active compounds read low 1.01 | locus YJL166W, strain qcr8, active compounds read low 1.03 | locus YJL168C, strain set2, active compounds read low 0.99 | locus YJL187C, strain SWE1 (second series), active compounds read low 1 | locus YJL187C, strain SWE1, active compounds read low 1.02
